The panel holds about 83,000 compounds, 20% with a hit somewhere; the sample as a whole holds those more often.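 Cell lines were cultured in 96-well plates, exposed to a single compound concentration, and assessed for percent growth 48 hours later.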 A number with no mark means an inactive call. The source made the active and inactive calls. The calls were made as follows: active = growth percent below 10; inactive = the rest.

This passage reports growth results from PubChem BioAssay (NCI).

The test system of the assay is HL-60(TB) leukemia. The assay can be described thus: NCI-60 one-dose screen, 48 h (100 = growth as untreated, 0 = no growth, -100 = all killed). The settings on record: 10 µM unless noted.
For the compound `COc1cc2c(cc1[N+](=O)[O-])-c1ccc([N+](=O)[O-])cc1/C2=N/NC(N)=S`, the growth was 88.3%.

For `CN1CCN(Cc2ccc(NC(=O)c3cncc(C#Cc4ncc5cnccn45)c3)cc2C(F)(F)F)CC1`, the growth was 24.8%.

With `CCOC(=O)c1sc2nc(-c3cc4ccccc4o3)cc(-c3ccc(Cl)cc3)c2c1N`, the growth was 108%.

As to `Clc1ccc(-c2nnc(COc3ccccc3Cl)o2)cc1`, the growth is 120%.

In the case of `O=C(Nc1ccc2ncnc(Nc3ccc(Oc4cccc(F)c4)c(Cl)c3)c2c1)c1ccc(CNCCO)cc1`, the growth was 22.3%.

For `COC(=O)/C=C1\SC(=Nc2cccc(Cl)c2)N(CCc2c[nH]c3ccccc23)C1=O`, the growth is -37.1% (active).

As for `O=C1/C(=C/c2ccc(F)cc2)CN(Cc2cn(CCNc3ccnc4cc(Cl)ccc34)nn2)C/C1=C\c1ccc(F)cc1`, the growth is -27.6% (active).

Consider `CC(C)c1ccc(C(=O)Nc2sc3cc(O)ccc3c2C#N)cc1`, for which the growth was -6.25% (active).

For `CC(C)(c1ccccc1)c1cc(O)c(C(C)(C)c2ccccc2)cc1O`, the growth was -6.95% (active).

Consider `C[C@@H]1CN(c2cnc(C(=O)Nc3cc(F)cc4cccnc34)cn2)C[C@H](C)N1`, for which the growth is 82.4%.

Consider `O=C(NCCc1c[nH]c2ccccc12)C1Cc2ccccc2CN1C(=O)c1ccco1` (stereo not given), for which the growth is 82.8%.

With `COc1ccc(/C=C2\CCCC3=C2N=C2SC(C)=NN2C3c2ccc(OC)c(OC)c2)cc1OC` (stereo not given), the growth was -14.5% (active).

For `O=C(Nc1ncc(Cc2cc(Cl)ccc2Cl)s1)c1cccs1`, the growth was 86.1%.

`COC(=O)c1c[n+]([O-])ccc1OC`: the growth is 106%.

As to `O=C(CN1C(=O)NC2NC(=O)NC21)N/N=C/c1cccc([N+](=O)[O-])c1` (stereo not given), the growth was 99.1%.

Regarding `CC(C)N(CCCC#N)C(C)C`, the growth is 102%.

Regarding `O=S(=O)(c1ccccc1)n1cc2c(c1-c1ccccc1)CCc1sc(Nc3ccccc3)nc1-2`, the growth was 94.1%.

In the case of `CN(C)c1nc(-c2cccs2)n2nc(-c3ccc(Cl)cc3)cc2n1`, the growth was 87.8%.

Take `C=C1C(=O)O[C@H]2[C@H]1CC/C(Cn1cc(CNCCc3c[nH]c4ccc(Cl)cc34)nn1)=C\CC[C@@]1(C)O[C@@H]21`: the growth was -55.2% (active).

For the compound `O=C(C1CCC1)N1N=C(c2ccc(-n3ccc(C(F)(F)F)n3)cc2)CC1c1ccc[nH]1` (stereo not given), the growth was 97.8%.

Turning to `[2H]C([2H])([2H])Oc1ccc(/C=C/C(=O)/C=C(O)/C=C/c2ccc(OC([2H])([2H])[2H])c(OC([2H])([2H])[2H])c2)cc1OC([2H])([2H])[2H]`, the growth is 54.5%.

Turning to `Cc1nn(-c2ccc(-c3ccc(OC(F)(F)F)cc3)cc2)c2nc(Cc3ccccc3)nc(N)c12`, the growth was 88.3%.

Consider `COCCc1n(Cc2ccc3ccccc3c2)c2ccccc2[n+]1Cc1ccc2ccccc2c1`, for which the growth was -62.4% (active).

Consider `COc1ccc2[nH]c(O)c(/C=c3/ccc4c(c3)N=C(c3ccc(F)cc3)N=4)c2c1`, for which the growth is 99.9%.

Regarding `COc1ccc(-c2nc(C#N)c(NCC(c3ccc(Cl)cc3)N3CCCCC3)o2)cc1` (stereo not given), the growth is 74.3%.

For `CO[C@H]1/C=C/C=C/C=C/C[C@H](OC(=O)[C@@H](C)NC(=O)C2CCCCC2)[C@H](C)[C@@H](O)/C(C)=C\CCC2=CC(=O)C=C(NC(=O)C1)C2=O`, the growth was -26.6% (active).

As for `N#Cc1c(NC(=O)c2ccc([N+](=O)[O-])o2)[n+]([O-])c2cc(F)c(F)cc2[n+]1[O-]`, the growth was 90.2%.

With `NC(=N\N=C/c1ccccc1[N+](=O)[O-])/C(N)=N\N=C/c1ccccc1[N+](=O)[O-]`, the growth is 105%.

For the compound `Cc1cc(NCc2cc(Nc3ccnc4cc(Cl)ccc34)ccc2F)nc(N2CCCC2)n1`, the growth is -59.5% (active).

In the case of `CCN(CC)CCSc1ncnc2c1cnn2-c1ccc(S(N)(=O)=O)cc1`, the growth was 72.4%.

Consider `CSc1ccc(-c2n[nH]nc2-c2cc3ccccc3s2)cc1`, for which the growth was 38%.

With `c1ccc2c(c1)CN(CCCN1CCOCC1)C2`, the growth is 105%.

With `CNC(=O)c1cc(Oc2ccc3nc(NC(=O)Nc4ccc(N5CCC(N(C)C)CC5)cc4)sc3c2)ccn1`, the growth was 77.1%.

For the compound `Nc1c(Br)cc2c(c1Br)Cc1cc(Cl)ccc1-2`, the growth was 100%.

With `Cc1oc(-c2ccccc2Cl)cc1C(=O)Nc1ccc(S(N)(=O)=O)cc1`, the growth was 102%.

`O=Cc1ccc(-c2cn3ccnc3c(-c3ccc4ncn(Cc5ccccc5)c4c3)n2)cc1`: the growth was 83.5%.

In the case of `CCCCn1c(=O)c(-c2cc(-c3ccc(Cl)cc3)nc(-c3ccc(Cl)cc3)c2)cc2cc(Cl)ccc21`, the growth is 100%.

Take `COc1ccc(-n2c(=O)n(-c3ccc(-c4nc5ccc(F)cc5s4)cc3)c(=O)c3cccnc32)cc1`: the growth was 102%.

On to `CCC(C)CC(CC)NCCN1CCN(C(CC)CC(C)CC)C1=S` (stereo not given), for which the growth was 39.8%.

Turning to `COc1ccc(OC)c(Nc2nc3nonc3nc2Nc2cccc(Br)c2)c1`, the growth was -14.1% (active).
